Measurements as given in PubChem BioAssay.
Where “and” joins values, the source holds several entries; their conditions need not be identical. Equal entries are not always repeated. For part of these data: Results with a measured potency or affinity are listed apart. Calls of active or inactive are those of the source.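 The calls were made as follows, unless noted: active = compounds whose cell count with miR-34 switched on is under 0.7 times the count with it off; inactive = the rest.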

Tests used:
[1] = EMT-state selective cytotoxicity in co-culture – imaging, PC-3E GFP, TEM4-18 mCherry, primary screen (AID 1345086;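 active = compounds killing one labelled cell type while sparing the other, by normalised counts and ratio limits, not self-fluorescent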;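 as to all read-outs here: cells exposed to compound for 72 h before imaging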;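 as to red/green cell ratio (normalised): normalised mesenchymal count divided by normalised epithelial count so high means epithelial killing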); details: PC-3E GFP / TEM4-18 mCherry co-culture, imaging cell counts, at 1 µM; for red/green cell ratio (normalised): actives lie on both sides, counts scaled to control wells, 1 = unselective
[2] = viability loss with induced miR-34 in A549 – imaging, A549 dox-inducible miR-34, nuclei and caspase counts, primary screen (AID 1347080); details: A549 miR-34 inducible, Hoechst nuclei count, 48 h
[3] = MELAS cybrid and Rieske KO viability enhancers – cell-based, MELAS cybrids, Rieske KO mouse fibroblasts, CellTiter-Glo, primary screen (AID 1508586;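 active = mean z-score across replicates of 1.96 or higher in either the MELAS or the Rieske mutant cell line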;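 also: z relative to plate mean and SD of compound and empty wells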); details: low glucose
[4] = target: NAD(+) hydrolase SARM1 (Homo sapiens) (UniProt Q6SZW1); test: blocking NAD cleavage by SARM1 SAM-TIR – cell lysate, NAD-Glo luminescence (AID 1508614;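 active = compound whose remaining NAD level is above about 45 nM, limit read from the data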;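 also: higher remaining NAD means stronger inhibition of SARM1 NADase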); details: SAM-TIR HEK293T lysate NADase, at 1 µM, stronger effect = higher value
[5] = P. berghei load reduction in hepatocytes – cell-based, HepG2, luciferase luminescence, HepG2 viability, primary screen (AID 624349; in the data active = parasite load remaining mostly below about 12%, no sharp cut-off; inactive = mostly above about 10%;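 also: 100% = mean of DMSO negative control wells on the same plate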); details: P. berghei liver stage in HepG2, luciferase luminescence, concentration not given here; parasite load remaining: stronger effect = lower value; viability: measured here: HepG2 viability without parasites
[6] = target: Mitogen-activated protein kinase 7 (Homo sapiens) (UniProt Q13164); test: Gal4-ERK5 driven luciferase induction – cell-based, HTS, primary screen (AID 1508626;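 active = luciferase signal above three times the same-plate solvent-only control wells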;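 also: luciferase driven by Gal4-ERK5 fusion binding five Gal4 sites before minimal TATA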); details: HeLa Gal4-ERK5 transactivation, 18 h, at 5 µM, stronger effect = higher value
[7] = blockers of polyQ-driven CASP3 activation – cell-based (AID 1583); details: polyglutamine-induced caspase-3 activation, cell assay; stronger effect = higher value;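 tested at 10 µM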
[8] = yeast 75Q aggregation reduction – 75Q-TubU reporter (AID 1593); details: Yeast 75Q polyglutamine aggregation reporter
[9] = restoration of touch response, mutant HTT neurons – whole organism, C. elegans mechanosensory neurons, N-terminal huntingtin (AID 1599); details: C. elegans polyQ-huntingtin mechanosensory neurons, stronger effect = higher value
[10] = blockers of cytochrome c efflux from mitochondria – biochemical, purified mitochondria (AID 1603); details: stronger effect = lower value;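 also: mouse liver mitochondria challenged with calcium chloride; signal normalized to the plate average as 100%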
[11] = polyglutamine aggregate formation blockers (AID 1604); details: polyglutamine-induced protein aggregation inhibition assay; stronger effect = higher value; tested at 2.5 µM
[12] = glutamate transport activators, MN-1 cells, MN-1 cell line (AID 1612); details: MN-1 motor neuron cells, stronger effect = higher value;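 also: tested at 1 µM final; 0% = mean of DMSO vehicle wells on each plate; positive means more glutamate uptake than control and negative means less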
[13] = GFP-Q80 aggregate reduction, neuronal-like cells, cell-based, NGF-treated PC12, GFPQ80 (AID 1614); details: PC12 NGF-treated GFP-polyQ80 inclusion reduction;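 also: lower means fewer inclusions and 0 means no inclusions at all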
[14] = 75Q-TubH aggregate inhibition, S. cerevisiae, yeast (AID 1616); details: S. cerevisiae 75Q-TubH polyglutamine aggregation suppression; stronger effect = higher value
[15] = compounds altering circadian rhythm period length – cell-based, LOPAC library, luminescence reporter (AID 2774; call rule not given here;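 also: values are relative to mean of DMSO wells on each plate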); details: circadian reporter cells, at 7 µM, actives lie on both sides
[16] = tested on: Hepatitis C virus NS3 helicase; test: blockers of NS3h binding to ssDNA – biochemical, fluorescence polarization, LOPAC1280 library, primary screen (AID 687035; in the data active = inhibition above about 37%); details: Purified HCV NS3 helicase, Cy5-dT15 ssDNA binding fluorescence polarization; stronger effect = higher value; concentration not given here
[17] = compounds altering Cy5-DNA-NS3h complex signal – biochemical, LOPAC1280, artefact control for HCV NS3 helicase inhibitor project (AID 687037; call rule not given here); details: Cy5-DNA-NS3h complex fluorescence interference counterscreen
[18] = blockers of cellular phospholipid synthesis – cell-based, LOPAC library, screen 4, primary screen (AID 1347384; call rule not given here); details: animal cells, phospholipid biosynthesis inhibition screen; at 10 µM
[19] = galactose survival enhancers in mitochondrial complex I cybrids – cell-based, galactose medium, ATP luminescence, primary screen (AID 1645843;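 active = z-score of at least 1.8 in each of two replicates, scored against plate mean and spread of sample wells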;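 also: positive z means more ATP and so rescue of galactose-driven cybrid death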); details: complex I mutant cybrid cells, 72 h, stronger effect = higher value
[20] = compounds altering viability of human ES cells (AID 493140; call rule not given here;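 also: cells exposed to compounds for four days before counting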); details: human embryonic stem cell survival screen; stronger effect = higher value
[21] = measured here: epithelial PC-3E GFP cell survival
[22] = measured here: mesenchymal TEM4-18 mCherry cell survival
[23] = stronger effect = lower value, cell number ratio, induced over uninduced
[24] = measured here: relative caspase fold change +Dox/-Dox
[25] = measured here: total cells with miR-34 induction, stronger effect = lower value
[26] = measured here: total cells without miR-34 induction
[27] = MELAS cybrid survival, CellTiter-Glo 48 h, stronger effect = higher value
[28] = Rieske KO mouse fibroblast survival, CellTiter-Glo 72 h

Chain of NAD(+) hydrolase SARM1 (Homo sapiens) (Q6SZW1 whole entry, looked up): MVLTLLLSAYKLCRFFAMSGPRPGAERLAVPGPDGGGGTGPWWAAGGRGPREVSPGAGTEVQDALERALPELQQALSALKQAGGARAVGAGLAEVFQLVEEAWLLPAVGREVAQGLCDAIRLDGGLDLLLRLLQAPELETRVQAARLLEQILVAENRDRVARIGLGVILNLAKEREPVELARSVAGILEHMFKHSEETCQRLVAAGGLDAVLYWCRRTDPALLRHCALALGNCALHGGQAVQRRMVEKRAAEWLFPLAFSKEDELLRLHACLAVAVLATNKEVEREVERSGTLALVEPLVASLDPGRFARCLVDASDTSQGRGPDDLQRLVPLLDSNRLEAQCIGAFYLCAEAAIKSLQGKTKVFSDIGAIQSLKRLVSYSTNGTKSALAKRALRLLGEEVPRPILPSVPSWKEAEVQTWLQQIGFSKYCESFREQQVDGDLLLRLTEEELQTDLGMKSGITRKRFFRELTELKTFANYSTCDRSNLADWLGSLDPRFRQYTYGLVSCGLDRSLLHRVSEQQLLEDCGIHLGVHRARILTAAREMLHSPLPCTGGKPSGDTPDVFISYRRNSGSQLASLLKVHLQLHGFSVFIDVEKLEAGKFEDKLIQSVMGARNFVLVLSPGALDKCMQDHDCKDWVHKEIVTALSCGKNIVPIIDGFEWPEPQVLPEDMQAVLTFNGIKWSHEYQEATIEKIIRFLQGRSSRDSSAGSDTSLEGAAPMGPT
Chain of Mitogen-activated protein kinase 7 (Homo sapiens) (Q13164 whole entry, looked up, the tested form may be a part): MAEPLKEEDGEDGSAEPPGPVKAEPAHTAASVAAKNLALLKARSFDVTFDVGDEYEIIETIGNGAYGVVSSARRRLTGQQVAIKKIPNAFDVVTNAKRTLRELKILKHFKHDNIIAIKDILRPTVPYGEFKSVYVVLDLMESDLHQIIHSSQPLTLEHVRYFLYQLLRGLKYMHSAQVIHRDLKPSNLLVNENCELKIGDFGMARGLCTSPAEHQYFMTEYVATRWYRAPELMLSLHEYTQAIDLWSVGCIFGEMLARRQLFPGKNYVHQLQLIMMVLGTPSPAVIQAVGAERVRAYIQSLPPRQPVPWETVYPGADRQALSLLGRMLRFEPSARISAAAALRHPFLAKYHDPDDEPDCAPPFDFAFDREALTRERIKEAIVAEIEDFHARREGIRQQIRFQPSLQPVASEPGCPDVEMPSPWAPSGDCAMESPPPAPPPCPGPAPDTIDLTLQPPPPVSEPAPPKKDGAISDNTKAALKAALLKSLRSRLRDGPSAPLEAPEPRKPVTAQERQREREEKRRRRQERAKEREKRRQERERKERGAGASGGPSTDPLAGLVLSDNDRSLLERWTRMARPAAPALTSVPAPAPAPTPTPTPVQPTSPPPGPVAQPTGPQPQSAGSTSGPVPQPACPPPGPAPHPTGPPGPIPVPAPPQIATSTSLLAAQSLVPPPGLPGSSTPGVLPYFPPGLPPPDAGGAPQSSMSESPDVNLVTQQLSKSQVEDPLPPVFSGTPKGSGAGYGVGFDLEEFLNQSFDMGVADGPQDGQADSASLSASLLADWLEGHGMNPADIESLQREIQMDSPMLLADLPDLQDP

CC(=O)OC1CC2CCC1(C)C2(C)C (stereo unspecified)
red/green cell ratio (normalised) [1]: 1.03 (inactive) | normalised cell number [1, 21]: 0.91 | normalised cell number [1, 22]: 0.94 | fold change [2, 23]: 0.913 (inactive) | fold change [2, 24]: 0.766 | cell count [2, 25]: 8690 | cell count [2, 26]: 9520

CC(C)C/C=C/C=C\C(=O)N[C@@H](CC(N)=O)C(=O)N[C@@H]1C(=O)N[C@H](c2ccc(O)cc2)C(=O)N[C@H](CCCN)C(=O)N[C@H]([C@H](C)O)C(=O)N[C@@H](c2ccc(O)cc2)C(=O)N[C@H](c2ccc(O)cc2)C(=O)N[C@@H]([C@H](C)O)C(=O)N[C@@H](Cc2ccccc2)C(=O)N[C@H](CCCN)C(=O)N[C@@H](c2ccc(O[C@@H]3O[C@H](CO)[C@H](O)[C@@H](O)[C@@H]3O[C@@H]3O[C@H](CO)[C@@H](O)[C@H](O)[C@H]3O)cc2)C(=O)NC(C(C)O)C(=O)N[C@@H](c2ccc(O)cc2)C(=O)NCC(=O)N[C@@H](CC(C)C)C(=O)N[C@H](C)C(=O)N[C@@H](c2ccc(O)c(Cl)c2)C(=O)O[C@@H]1C(N)=O (stereo partly specified)
red/green cell ratio (normalised) [1]: 0.89 (inactive) | normalised cell number [1, 21]: 1.04 | normalised cell number [1, 22]: 0.93 | fold change [2, 23]: 0.899 (inactive) | fold change [2, 24]: 0.946 | cell count [2, 25]: 8820 | cell count [2, 26]: 9820

O=C(O)CCCN1CCN([C@H](c2ccccc2)c2ccc(Cl)cc2)CC1
red/green cell ratio (normalised) [1]: 0.97 (inactive) | normalised cell number [1, 21]: 1.14 | normalised cell number [1, 22]: 1.11 | fold change [2, 23]: 0.876 (inactive) | fold change [2, 24]: 0.778 | cell count [2, 25]: 8580 | cell count [2, 26]: 9800

CCCCCOC(=O)Nc1nc(=O)n(C2O[C@H](C)[C@@H](O)[C@H]2O)cc1F (stereo partly specified)
red/green cell ratio (normalised) [1]: 1.41 (inactive) | normalised cell number [1, 21]: 0.48 | normalised cell number [1, 22]: 0.68 | fold change [2, 23]: 0.954 (inactive) | fold change [2, 24]: 0.897 | cell count [2, 25]: 8840 | cell count [2, 26]: 9270

O=c1[nH]cnc2c1ncn2C1O[C@H](CO)[C@@H](O)[C@H]1O (stereo partly specified)
red/green cell ratio (normalised) [1]: 1.22 (inactive) | normalised cell number [1, 21]: 0.83 | normalised cell number [1, 22]: 1.02 | fold change [2, 23]: 0.943 (inactive) | fold change [2, 24]: 0.652 | cell count [2, 25]: 8910 | cell count [2, 26]: 9440

CCC(=O)OCC(=O)[C@@]1(OC(=O)CC)[C@H](C)CC2C3C([C@@H](O)C[C@@]21C)[C@@]1(C)C=CC(=O)C=C1C[C@H]3Cl (stereo partly specified)
red/green cell ratio (normalised) [1]: 1.28 (inactive) | normalised cell number [1, 21]: 0.98 | normalised cell number [1, 22]: 1.25 | fold change [2, 23]: 0.884 (inactive) | fold change [2, 24]: 0.881 | cell count [2, 25]: 5210 | cell count [2, 26]: 5890

CCOC(=O)CC(=O)N1CCSC1COc1ccccc1OC (stereo unspecified)
red/green cell ratio (normalised) [1]: 1.03 (inactive) | normalised cell number [1, 21]: 0.9 | normalised cell number [1, 22]: 0.93 | fold change [2, 23]: 0.901 (inactive) and 0.963 (inactive) | fold change [2, 24]: 1.01 and 0.429 | cell count [2, 25]: 7560 and 7640 | cell count [2, 26]: 8380 and 7930 | z-score [3, 27]: -0.272 (inactive) | z-score [3, 28]: -0.0679 | remaining NAD [4]: 10 nM (inactive)

CC(=O)[C@H]1CCC2C3CC=C4C[C@@H](OC(=O)CCC(=O)O)CC[C@]4(C)C3CC[C@@]21C (stereo partly specified)
red/green cell ratio (normalised) [1]: 0.87 (inactive) | normalised cell number [1, 21]: 1.07 | normalised cell number [1, 22]: 0.93 | fold change [2, 23]: 0.903 (inactive) | fold change [2, 24]: 0.914 | cell count [2, 25]: 8450 | cell count [2, 26]: 9360

O=[N+]([O-])O[C@@H]1CO[C@H]2[C@@H]1OC[C@@H]2O
parasite load remaining [5]: 73.3% (inactive) | viability [5]: 93.9% | red/green cell ratio (normalised) [1]: 1.19 (inactive) | normalised cell number [1, 21]: 1.15 | normalised cell number [1, 22]: 1.37 | fold change [2, 23]: 0.933 (inactive) | fold change [2, 24]: 3.92 | cell count [2, 25]: 12300 | cell count [2, 26]: 13200 | z-score [3, 27]: -0.228 (inactive) | z-score [3, 28]: 0.0347 | remaining NAD [4]: 12 nM (inactive) | luciferase signal [6]: 52 AU (inactive)

COC1CC2CCC(C)C(O)(O2)C(=O)C(=O)N2CCCCC2C(=O)OC(C(C)CC2CCC(O)C(OC)C2)CC(=O)C(C)/C=C(\C)C(O)C(OC)C(=O)C(C)CC(C)/C=C/C=C/C=C/1C (stereo unspecified)
parasite load remaining [5]: 60.9% (inactive) | viability [5]: 98.1% | red/green cell ratio (normalised) [1]: 1.36 (inactive) | normalised cell number [1, 21]: 0.36 | normalised cell number [1, 22]: 0.49 | fold change [2, 23]: 0.865 (inactive) | fold change [2, 24]: 3.67 | cell count [2, 25]: 7720 | cell count [2, 26]: 8920

CCNC1CN(CCCOC)S(=O)(=O)c2sc(S(N)(=O)=O)cc21 (stereo unspecified)
red/green cell ratio (normalised) [1]: 0.72 (inactive) | normalised cell number [1, 21]: 1.22 | normalised cell number [1, 22]: 0.87 | fold change [2, 23]: 0.853 (inactive) | fold change [2, 24]: 0.647 | cell count [2, 25]: 8320 | cell count [2, 26]: 9750 | z-score [3, 27]: -0.247 (inactive) | z-score [3, 28]: -0.152

O=C(O)C1CCCNC1 (stereo unspecified)
inhibition [7]: 28% | score [8]: 2.59 | rescue above control [9]: -9.05 | cytochrome c release ratio [10]: 1.08 | inhibition of aggregation [11]: 41.5% | glutamate uptake change [12]: -1.16% | inclusion score [13]: 2 | aggregation suppression score [14]: 1.59 | period change [15]: 0.19 h (inactive) | parasite load remaining [5]: 89.7% (inactive) | viability [5]: 95.9% | inhibition [16]: 0% (inactive) | fluorescence ratio (interference) [17]: 0.9 (inactive) | red/green cell ratio (normalised) [1]: 0.84 (inactive) | normalised cell number [1, 21]: 1.28 | normalised cell number [1, 22]: 1.08 | fold change [2, 23]: 0.976 (inactive) and 0.953 (inactive) | fold change [2, 24]: 1.22 and 0.942 | cell count [2, 25]: 9840 and 8650 | cell count [2, 26]: 10100 and 9080 | outcome [18]: inactive | z-score [19]: 0.695 (inactive)

CC(=O)OCC(=O)[C@@]1(O)[C@@H](C)CC2C3CCC4=CC(=O)C=C[C@]4(C)[C@@]3(F)[C@@H](O)C[C@@]21C (stereo partly specified)
red/green cell ratio (normalised) [1]: 0.93 (inactive) | normalised cell number [1, 21]: 1.21 | normalised cell number [1, 22]: 1.13 | fold change [2, 23]: 0.963 (inactive) | fold change [2, 24]: 0.848 | cell count [2, 25]: 6280 | cell count [2, 26]: 6520

CC(=O)Oc1cc2c(s1)CCN([C@H](C(=O)C1CC1)c1ccccc1F)C2
red/green cell ratio (normalised) [1]: 1.12 (inactive) | normalised cell number [1, 21]: 0.87 | normalised cell number [1, 22]: 0.98 | fold change [2, 23]: 0.848 (inactive) | fold change [2, 24]: 0.716 | cell count [2, 25]: 7480 | cell count [2, 26]: 8810

CN1C2CCC1CC(OC(=O)c1c[nH]c3ccccc13)C2 (stereo unspecified)
period change [15]: 0.005 h (inactive) | inhibition [16]: 0% (inactive) | fluorescence ratio (interference) [17]: 1 (inactive) | red/green cell ratio (normalised) [1]: 1.09 (inactive) | normalised cell number [1, 21]: 0.93 | normalised cell number [1, 22]: 1.02 | fold change [2, 23]: 0.997 (inactive) and 0.976 (inactive) and 0.922 (inactive) | fold change [2, 24]: 1.28 and 0.664 and 2.09 | cell count [2, 25]: 10100 and 8850 and 6980 | cell count [2, 26]: 10100 and 9070 and 7570 | outcome [18]: inactive | z-score [19]: -0.34 (inactive) and 0.77 (inactive)

N[C@H]1CONC1=O
period change [15]: -0.055 h (inactive) | survival [20]: 1.5 (inactive) | parasite load remaining [5]: 74% (inactive) | viability [5]: 71% | inhibition [16]: 0% (inactive) | fluorescence ratio (interference) [17]: 1 (inactive) | red/green cell ratio (normalised) [1]: 0.88 (inactive) | normalised cell number [1, 21]: 1.18 | normalised cell number [1, 22]: 1.03 | fold change [2, 23]: 1.03 (inactive) and 0.935 (inactive) and 0.898 (inactive) | fold change [2, 24]: 1.58 and 1.14 and 0.652 | cell count [2, 25]: 10600 and 9010 and 9280 | cell count [2, 26]: 10300 and 9640 | outcome [18]: inactive | z-score [3, 27]: -0.786 (inactive) | z-score [3, 28]: -1.27 | remaining NAD [4]: 10 nM (inactive) | z-score [19]: -0.18 (inactive)
